# Measured values: article PMC7862700, “An all-to-all approach to the identification of sequence-specific readers for epigenetic DNA modifications on cytosine”
# What was measured:
# Experiment in all cases: DAPPL (digital affinity profiling via proximity ligation, sequencing); 10 mM Tris-HCl pH 7.5, 50 mM NaCl, 1 mM DTT, 4% glycerol, room temperature, 30 min; GST-TFs on glutathione beads, 16-mer random dsDNA library, 0.1% formaldehyde crosslink after washing; high values mean tight binding
# Details in all cases: protein: recombinant; tags: N-terminal GST; dsDNA, one strand shown
# FLI1 = biological target: T1, FLI1 (Homo sapiens, UniProt Q01543 1-452)
# T1 sequence: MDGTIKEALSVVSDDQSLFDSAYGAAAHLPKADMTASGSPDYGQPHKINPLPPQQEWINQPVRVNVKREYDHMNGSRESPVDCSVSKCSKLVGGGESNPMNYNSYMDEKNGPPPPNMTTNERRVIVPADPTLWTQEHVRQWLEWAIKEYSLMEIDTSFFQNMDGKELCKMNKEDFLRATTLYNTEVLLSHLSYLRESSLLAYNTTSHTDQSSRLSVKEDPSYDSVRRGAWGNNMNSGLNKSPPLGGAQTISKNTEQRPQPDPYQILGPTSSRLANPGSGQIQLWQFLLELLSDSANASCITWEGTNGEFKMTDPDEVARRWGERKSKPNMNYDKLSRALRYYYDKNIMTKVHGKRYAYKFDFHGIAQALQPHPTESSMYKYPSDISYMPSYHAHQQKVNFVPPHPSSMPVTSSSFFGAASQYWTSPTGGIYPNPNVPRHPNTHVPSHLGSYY
# Procedure, shortened: (§1)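 After expression in yeast as GST fusions, human transcription factors were bound to glutathione beads, DNA-barcoded and mixed with a tag-only sample. The pools were incubated with 200 nmole of a 16-mer random double-stranded DNA library in Tris/NaCl/DTT/glycerol buffer (30 min, room temperature), washed and crosslinked with 0.1% formaldehyde. Proximity ligation with BsaI/T4 ligase ran for 1 h at 37 °C, before PCR amplification and sequencing on an Illumina NextSeq500. Binding signal is a hexamer's read frequency for a factor divided by its frequency for the tag-only sample.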
# GABPA = biological target: T2, GABPA (Homo sapiens, UniProt Q06546 1-454)
# T2 sequence: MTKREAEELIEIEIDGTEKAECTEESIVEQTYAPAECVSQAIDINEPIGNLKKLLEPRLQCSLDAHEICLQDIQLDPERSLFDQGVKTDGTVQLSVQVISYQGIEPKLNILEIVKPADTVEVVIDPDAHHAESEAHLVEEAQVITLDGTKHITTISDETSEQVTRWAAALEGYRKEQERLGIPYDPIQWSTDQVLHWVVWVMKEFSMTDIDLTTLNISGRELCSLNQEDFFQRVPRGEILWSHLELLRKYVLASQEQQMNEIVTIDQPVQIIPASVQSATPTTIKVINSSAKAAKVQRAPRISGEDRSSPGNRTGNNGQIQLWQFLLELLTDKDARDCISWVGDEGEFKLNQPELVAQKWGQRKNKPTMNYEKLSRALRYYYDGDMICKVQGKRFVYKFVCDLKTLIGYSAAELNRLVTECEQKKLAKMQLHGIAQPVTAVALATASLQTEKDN
# Procedure, shortened: as §1
# ERG = biological target: T3, ERG (Homo sapiens, UniProt P11308 1-479)
# T3 sequence: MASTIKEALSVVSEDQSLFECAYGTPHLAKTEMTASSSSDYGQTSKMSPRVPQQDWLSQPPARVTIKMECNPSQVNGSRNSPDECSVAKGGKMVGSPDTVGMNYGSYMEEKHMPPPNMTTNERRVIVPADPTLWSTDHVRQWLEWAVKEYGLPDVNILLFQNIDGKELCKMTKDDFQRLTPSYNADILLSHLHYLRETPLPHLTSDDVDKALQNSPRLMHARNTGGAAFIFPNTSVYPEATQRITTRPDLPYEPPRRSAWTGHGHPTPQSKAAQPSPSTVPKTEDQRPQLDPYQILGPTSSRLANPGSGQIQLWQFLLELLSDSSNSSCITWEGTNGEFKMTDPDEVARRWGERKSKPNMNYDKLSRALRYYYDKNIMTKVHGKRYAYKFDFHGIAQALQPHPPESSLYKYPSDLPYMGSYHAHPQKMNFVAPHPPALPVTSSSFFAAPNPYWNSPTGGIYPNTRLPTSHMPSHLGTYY
# Procedure, shortened: as §1
# ELF1 = ELF1 (Homo sapiens, UniProt P32519 1-619)
# ELF1, sequence (P32519 whole entry): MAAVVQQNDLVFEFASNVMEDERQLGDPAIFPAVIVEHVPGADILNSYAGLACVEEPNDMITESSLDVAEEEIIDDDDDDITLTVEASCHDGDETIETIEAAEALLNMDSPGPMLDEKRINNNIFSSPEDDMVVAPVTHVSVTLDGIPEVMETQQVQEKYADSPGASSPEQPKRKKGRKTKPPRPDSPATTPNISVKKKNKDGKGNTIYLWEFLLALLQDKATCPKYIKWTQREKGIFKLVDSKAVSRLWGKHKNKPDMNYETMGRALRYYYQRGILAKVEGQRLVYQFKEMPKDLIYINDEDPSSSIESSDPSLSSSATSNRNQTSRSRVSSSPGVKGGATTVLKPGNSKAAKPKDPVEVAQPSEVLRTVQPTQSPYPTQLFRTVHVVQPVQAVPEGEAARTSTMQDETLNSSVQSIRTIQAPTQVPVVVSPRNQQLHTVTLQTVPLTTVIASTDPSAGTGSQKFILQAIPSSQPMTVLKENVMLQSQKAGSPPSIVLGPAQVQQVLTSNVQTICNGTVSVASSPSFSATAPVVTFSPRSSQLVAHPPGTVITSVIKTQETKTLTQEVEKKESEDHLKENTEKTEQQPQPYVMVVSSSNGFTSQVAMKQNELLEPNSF
# Procedure, shortened: as §1
# EHF = biological target: T4, EHF (Homo sapiens, UniProt Q9NZC4 1-300)
# T4 sequence: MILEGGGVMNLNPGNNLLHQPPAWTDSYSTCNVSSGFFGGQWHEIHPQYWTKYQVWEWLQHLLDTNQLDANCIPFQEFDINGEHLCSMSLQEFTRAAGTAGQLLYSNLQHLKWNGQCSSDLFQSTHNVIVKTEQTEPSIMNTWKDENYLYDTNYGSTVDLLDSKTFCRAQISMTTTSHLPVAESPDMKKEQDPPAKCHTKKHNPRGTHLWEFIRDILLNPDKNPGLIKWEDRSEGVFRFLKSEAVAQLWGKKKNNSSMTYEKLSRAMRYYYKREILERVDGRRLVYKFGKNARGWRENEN
# Procedure, shortened: as §1
# SPIB = SPIB (Homo sapiens, UniProt Q01892 1-262)
# SPIB, sequence (Q01892 whole entry): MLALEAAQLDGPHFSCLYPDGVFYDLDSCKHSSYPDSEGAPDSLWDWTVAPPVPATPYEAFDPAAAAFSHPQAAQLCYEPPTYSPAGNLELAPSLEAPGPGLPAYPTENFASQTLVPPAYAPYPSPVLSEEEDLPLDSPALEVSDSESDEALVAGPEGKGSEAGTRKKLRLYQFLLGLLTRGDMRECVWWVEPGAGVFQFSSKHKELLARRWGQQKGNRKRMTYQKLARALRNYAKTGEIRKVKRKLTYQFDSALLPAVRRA
# Procedure, shortened: as §1
# ELK3 = biological target: T5, ELK3 (Homo sapiens, UniProt P41970 1-407)
# T5 sequence: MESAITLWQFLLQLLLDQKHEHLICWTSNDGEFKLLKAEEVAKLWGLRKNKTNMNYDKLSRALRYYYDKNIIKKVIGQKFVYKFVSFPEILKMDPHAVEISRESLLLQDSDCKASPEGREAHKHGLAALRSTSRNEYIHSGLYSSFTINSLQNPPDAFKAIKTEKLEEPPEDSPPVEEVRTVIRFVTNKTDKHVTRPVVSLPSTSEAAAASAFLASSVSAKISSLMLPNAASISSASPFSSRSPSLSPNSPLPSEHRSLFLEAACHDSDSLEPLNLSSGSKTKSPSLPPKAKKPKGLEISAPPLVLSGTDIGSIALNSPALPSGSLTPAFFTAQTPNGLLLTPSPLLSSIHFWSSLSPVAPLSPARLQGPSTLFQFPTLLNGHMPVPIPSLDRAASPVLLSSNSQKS
# Procedure, shortened: as §1
# ETV5 = ETV5 (Homo sapiens, UniProt P41161 1-510)
# ETV5, sequence (P41161 whole entry): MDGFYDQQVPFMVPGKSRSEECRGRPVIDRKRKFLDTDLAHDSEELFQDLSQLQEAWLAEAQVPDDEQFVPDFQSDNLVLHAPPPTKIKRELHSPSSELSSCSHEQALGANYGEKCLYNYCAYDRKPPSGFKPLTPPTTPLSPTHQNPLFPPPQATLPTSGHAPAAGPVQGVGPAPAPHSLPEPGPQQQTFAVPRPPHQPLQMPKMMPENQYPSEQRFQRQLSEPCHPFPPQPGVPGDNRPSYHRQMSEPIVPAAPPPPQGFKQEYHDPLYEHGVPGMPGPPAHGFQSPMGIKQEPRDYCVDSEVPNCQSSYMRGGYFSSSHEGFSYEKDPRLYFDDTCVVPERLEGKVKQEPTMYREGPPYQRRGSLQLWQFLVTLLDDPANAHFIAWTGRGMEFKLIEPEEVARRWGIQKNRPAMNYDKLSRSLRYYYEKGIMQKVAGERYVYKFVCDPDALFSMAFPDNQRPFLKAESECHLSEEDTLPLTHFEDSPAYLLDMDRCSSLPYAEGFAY
# Procedure, shortened: as §1
# SPIC = biological target: T6, SPIC (Homo sapiens, UniProt Q8N5J4 1-248)
# T6 sequence: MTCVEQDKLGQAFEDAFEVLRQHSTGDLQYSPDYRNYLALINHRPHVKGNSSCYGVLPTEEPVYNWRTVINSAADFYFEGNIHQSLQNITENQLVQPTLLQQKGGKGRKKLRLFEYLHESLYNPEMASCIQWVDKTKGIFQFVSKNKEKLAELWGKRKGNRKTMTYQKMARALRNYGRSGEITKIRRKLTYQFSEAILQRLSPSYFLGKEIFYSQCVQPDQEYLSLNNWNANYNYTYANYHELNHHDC
# Procedure, shortened: as §1
# ELF4 = ELF4 (Homo sapiens, UniProt Q99607 1-663)
# ELF4, sequence (Q99607 whole entry): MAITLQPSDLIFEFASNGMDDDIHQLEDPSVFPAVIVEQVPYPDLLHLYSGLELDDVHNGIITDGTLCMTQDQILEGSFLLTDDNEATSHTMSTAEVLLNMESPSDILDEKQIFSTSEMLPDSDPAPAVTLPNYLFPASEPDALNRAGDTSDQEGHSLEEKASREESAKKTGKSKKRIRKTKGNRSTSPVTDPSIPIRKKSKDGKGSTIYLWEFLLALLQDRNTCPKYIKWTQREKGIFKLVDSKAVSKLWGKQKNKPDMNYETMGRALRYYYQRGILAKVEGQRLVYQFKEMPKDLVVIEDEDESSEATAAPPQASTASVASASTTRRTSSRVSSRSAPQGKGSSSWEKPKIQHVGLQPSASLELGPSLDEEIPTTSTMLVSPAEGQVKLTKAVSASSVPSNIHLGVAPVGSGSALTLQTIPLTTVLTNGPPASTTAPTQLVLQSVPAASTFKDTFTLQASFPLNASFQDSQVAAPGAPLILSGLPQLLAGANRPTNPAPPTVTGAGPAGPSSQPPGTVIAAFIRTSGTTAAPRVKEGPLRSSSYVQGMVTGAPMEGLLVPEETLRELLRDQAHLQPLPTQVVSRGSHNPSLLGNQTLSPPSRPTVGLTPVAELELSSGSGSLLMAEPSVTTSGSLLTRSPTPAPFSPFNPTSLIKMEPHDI
# Procedure, shortened: as §1
# ETV1 = ETV1 (Homo sapiens, UniProt P50549 1-477)
# ETV1, sequence (P50549 whole entry): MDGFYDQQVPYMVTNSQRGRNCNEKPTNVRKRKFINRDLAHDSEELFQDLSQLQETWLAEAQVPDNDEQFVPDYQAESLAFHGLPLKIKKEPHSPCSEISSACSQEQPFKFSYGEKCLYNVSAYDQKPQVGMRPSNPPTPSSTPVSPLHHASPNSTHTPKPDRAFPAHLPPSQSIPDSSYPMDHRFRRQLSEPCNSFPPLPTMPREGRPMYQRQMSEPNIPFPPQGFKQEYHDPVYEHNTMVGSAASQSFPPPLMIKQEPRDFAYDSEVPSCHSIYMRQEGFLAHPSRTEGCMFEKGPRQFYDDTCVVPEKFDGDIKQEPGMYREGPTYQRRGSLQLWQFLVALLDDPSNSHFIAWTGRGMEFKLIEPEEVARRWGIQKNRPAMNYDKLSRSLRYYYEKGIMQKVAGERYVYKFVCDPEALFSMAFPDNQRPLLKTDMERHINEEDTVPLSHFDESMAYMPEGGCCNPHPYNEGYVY
# Procedure, shortened: as §1
# ERF = biological target: T7, ERF (Homo sapiens, UniProt P50548 1-548)
# T7 sequence: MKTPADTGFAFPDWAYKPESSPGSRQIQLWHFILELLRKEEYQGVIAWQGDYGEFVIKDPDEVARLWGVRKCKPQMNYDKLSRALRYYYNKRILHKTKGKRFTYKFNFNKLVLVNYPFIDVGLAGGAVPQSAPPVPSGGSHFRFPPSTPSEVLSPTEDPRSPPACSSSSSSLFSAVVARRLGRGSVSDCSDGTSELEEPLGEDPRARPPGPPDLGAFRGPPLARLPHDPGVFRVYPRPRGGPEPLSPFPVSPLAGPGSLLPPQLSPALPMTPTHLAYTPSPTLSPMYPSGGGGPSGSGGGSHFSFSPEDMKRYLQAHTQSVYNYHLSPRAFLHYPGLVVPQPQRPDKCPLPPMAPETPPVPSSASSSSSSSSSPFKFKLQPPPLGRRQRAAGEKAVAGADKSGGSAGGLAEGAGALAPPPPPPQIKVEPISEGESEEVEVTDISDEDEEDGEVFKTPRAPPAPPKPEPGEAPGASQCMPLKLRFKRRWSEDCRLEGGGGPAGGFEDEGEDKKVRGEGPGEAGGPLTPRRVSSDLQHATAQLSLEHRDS
# Procedure, shortened: as §1
# ETV3L = biological target: T8, ETV3L (Homo sapiens, UniProt Q6ZN32 1-361)
# T8 sequence: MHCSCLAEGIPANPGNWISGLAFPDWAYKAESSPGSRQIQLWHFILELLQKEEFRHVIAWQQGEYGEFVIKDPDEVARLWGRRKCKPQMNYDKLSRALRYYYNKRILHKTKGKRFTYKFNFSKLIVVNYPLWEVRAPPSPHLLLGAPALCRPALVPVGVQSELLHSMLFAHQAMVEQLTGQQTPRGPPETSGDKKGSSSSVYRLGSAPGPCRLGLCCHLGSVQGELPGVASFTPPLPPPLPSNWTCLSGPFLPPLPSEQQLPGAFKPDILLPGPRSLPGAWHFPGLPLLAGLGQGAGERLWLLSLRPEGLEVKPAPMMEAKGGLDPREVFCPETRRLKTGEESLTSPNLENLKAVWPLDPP
# Procedure, shortened: as §1
# ETS2 = biological target: T9, ETS2 (Homo sapiens, UniProt P15036 1-469)
# T9 sequence: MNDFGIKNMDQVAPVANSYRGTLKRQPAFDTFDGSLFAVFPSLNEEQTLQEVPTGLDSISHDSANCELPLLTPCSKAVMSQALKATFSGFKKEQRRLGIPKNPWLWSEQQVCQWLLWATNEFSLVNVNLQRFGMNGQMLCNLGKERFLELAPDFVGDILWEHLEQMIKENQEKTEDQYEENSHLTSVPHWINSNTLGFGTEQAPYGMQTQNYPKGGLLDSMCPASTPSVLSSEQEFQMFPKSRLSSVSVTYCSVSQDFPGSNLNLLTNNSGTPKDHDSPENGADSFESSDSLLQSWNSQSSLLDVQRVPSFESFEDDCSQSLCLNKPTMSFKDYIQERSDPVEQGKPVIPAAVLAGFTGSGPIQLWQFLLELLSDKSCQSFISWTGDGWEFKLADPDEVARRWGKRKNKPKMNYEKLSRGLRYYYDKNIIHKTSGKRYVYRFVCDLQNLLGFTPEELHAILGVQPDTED
# Procedure, shortened: as §1
# ETV3 = biological target: T10, ETV3 (Homo sapiens, UniProt P41162-2 1-143)
# T10 sequence: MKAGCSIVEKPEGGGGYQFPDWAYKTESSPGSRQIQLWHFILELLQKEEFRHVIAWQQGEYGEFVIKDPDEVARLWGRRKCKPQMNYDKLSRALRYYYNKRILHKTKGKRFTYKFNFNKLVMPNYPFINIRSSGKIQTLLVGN
# Procedure, shortened: as §1
sequence,measurement,setting,value
TCGCTG,binding signal,FLI1,"1.02 fold enrichment (6-mer frequency, TF over GST control)"
same,binding signal,GABPA,"1.01 fold enrichment (6-mer frequency, TF over GST control)"
same,binding signal,ERG,"1.02 fold enrichment (6-mer frequency, TF over GST control)"
same,binding signal,ELF1,"1.05 fold enrichment (6-mer frequency, TF over GST control)"
same,binding signal,EHF,"1.1 fold enrichment (6-mer frequency, TF over GST control)"
same,binding signal,SPIB,"1.22 fold enrichment (6-mer frequency, TF over GST control)"
same,binding signal,ELK3,"1.23 fold enrichment (6-mer frequency, TF over GST control)"
same,binding signal,ETV5,"1.11 fold enrichment (6-mer frequency, TF over GST control)"
same,binding signal,SPIC,"1.19 fold enrichment (6-mer frequency, TF over GST control)"
same,binding signal,ELF4,"1.05 fold enrichment (6-mer frequency, TF over GST control)"
same,binding signal,ETV1,"1.15 fold enrichment (6-mer frequency, TF over GST control)"
same,binding signal,ERF,"1.16 fold enrichment (6-mer frequency, TF over GST control)"
same,binding signal,ETV3L,"1.05 fold enrichment (6-mer frequency, TF over GST control)"
same,binding signal,ETS2,"1.12 fold enrichment (6-mer frequency, TF over GST control)"
same,binding signal,ETV3,"1.13 fold enrichment (6-mer frequency, TF over GST control)"
